HCT116 bCat-KO: beta-catenin-lacking colon tumor cell growth suppression; viability, % at 10 µM; HCT116 beta-catenin knockout viability, CellTiter-Glo, 60 h; stronger effect = lower value; 140,000 tested, 1.5% active;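 active = viability at or under a set limit, the compound median less 4 SD, cut at about 6% in these data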;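 note: 0% = Hyamine 1622 control at 20 µM and 100% = untreated cell control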
ROMK mod: modulators of human ROMK potassium channel; Tet-inducible ROMK, thallium flux fluorescence; actives lie on both sides; B-score at 10 µM; 130,000 tested, 2% active; AID 1918; P48048;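 active = signal ratio slope over the read window, or its plate-corrected B-score, at least 3 SD from the plate mean, either direction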;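 note: B-score of the F/F0 ratio slope over 7 to 12 s after thallium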
p97 inhibitor: blocks human p97 ATPase activity | AID 1481 | inhibition, % at 8 µM | recombinant p97 ATPase, Kinase-Glo ATP luminescence, 3 h | 220,000 tested, 0.42% active; in the data active = inhibition above about 15%;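 note: 0% = DMSO vehicle and 100% = wells lacking enzyme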
Target sequence (P55072 whole entry, looked up): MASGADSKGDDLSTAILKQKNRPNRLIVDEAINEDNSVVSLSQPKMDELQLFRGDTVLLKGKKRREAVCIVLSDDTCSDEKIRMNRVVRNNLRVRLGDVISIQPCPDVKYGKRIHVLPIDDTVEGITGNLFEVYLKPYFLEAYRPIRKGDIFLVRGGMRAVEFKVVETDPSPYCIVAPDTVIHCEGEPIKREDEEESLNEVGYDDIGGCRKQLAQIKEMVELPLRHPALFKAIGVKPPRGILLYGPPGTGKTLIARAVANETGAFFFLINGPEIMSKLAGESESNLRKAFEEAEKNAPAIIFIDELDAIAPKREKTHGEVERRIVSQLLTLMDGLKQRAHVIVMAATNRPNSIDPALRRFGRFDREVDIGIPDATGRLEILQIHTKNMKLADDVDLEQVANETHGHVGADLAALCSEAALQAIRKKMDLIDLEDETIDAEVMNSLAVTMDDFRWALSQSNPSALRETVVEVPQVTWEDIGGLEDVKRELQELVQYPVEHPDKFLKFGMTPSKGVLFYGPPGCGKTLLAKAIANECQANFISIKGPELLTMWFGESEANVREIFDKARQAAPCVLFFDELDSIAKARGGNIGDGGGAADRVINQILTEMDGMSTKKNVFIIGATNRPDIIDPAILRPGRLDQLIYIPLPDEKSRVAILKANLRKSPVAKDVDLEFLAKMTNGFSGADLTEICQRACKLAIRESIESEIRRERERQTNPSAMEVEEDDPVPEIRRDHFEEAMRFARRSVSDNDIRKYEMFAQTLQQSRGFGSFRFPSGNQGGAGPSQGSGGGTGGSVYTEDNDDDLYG
HCT116 PTEN-null: growth suppressors of cells with PTEN tumor suppressor deletion | viability, % at 10 µM | 140,000 tested, 1.2% active | HCT116 PTEN-null viability, CellTiter-Glo, 60 h; stronger effect = lower value;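 active = viability at or below a set limit, 4 SD under the median of all tested compounds, cut at about 3.7% in these data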;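 note: PTEN knockout HCT116 line with beta catenin targeted HCT116 as companion control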
Lmaj promast: reduces viability of Leishmania major promastigotes | resazurin fluorescence viability | inhibition, % at 10 µM | 200,000 tested, 9% active; in the data active = inhibition above about 50%;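 note: promastigotes grown with compound for 44 hours at 28 °C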
INS promoter inh: TRM-6 insulin promoter activity inhibition. TRM-6 cells (human fetal islet line), insulin promoter-eGFP reporter, imaging; reporter expression induced with tamoxifen. inhibition, % at 2 µM. 130,000 tested, 0.9% active. AID 1273;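 active = inhibition above the mean plus 3 SD, with well images judged a real hit on visual review, cut at about 60% in these data, passing the limit was not always enough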
An asterisk follows results filed as active; ? = inconclusive; nt = not tested or not shown. Rows were chosen to be rich in hits. Some 10% of all compounds tested hit in one or more screens of this group.

SMILES	HCT116 bCat-KO	ROMK mod	p97 inhibitor	HCT116 PTEN-null	Lmaj promast	INS promoter inh
Nn1c(SCC(=O)N2CCCc3ccccc32)nnc1-c1ccccc1	103	nt	-5	97	-4	nt
Cc1ccc[n+](CC(=O)c2ccc(-c3ccccc3)cc2)c1	84	0.0085	-2	88	100*	11
Cc1cccc(C)c1NCc1n[nH]c(=S)n1-c1ccccc1	nt	0.63	2	nt	-4	nt
Cc1ccc2c(c1)N(CC(=O)NCc1cccnc1)C(=O)CO2	95	nt	5	98	-4	-19
O=C(c1ccc(Cl)c(S(=O)(=O)N2CCCCCC2)c1)N1CCCC1	nt	nt	4	nt	nt	nt
Cc1ccc(Nc2nc(-c3ccc(O)c(O)c3)cs2)nc1	nt	nt	14	nt	99*	nt
O=C(Nc1cccc(S(=O)(=O)N2CCCC2)c1)c1ccc2c(=O)n3c(nc2c1)CCCCC3	27	-1.4	7	25	82*	24
Cc1ccc(-n2c(C)cc(C(=O)COC(=O)c3ccc[nH]c3=O)c2C)cc1	97	0.93	-2	89	70*	7
COc1ccc2cc3cc(C(=O)NCCN4CCc5ccccc5C4)oc3nc2c1	45	nt	6	54	99*	3
CC(C)(C)C(=O)/C=C/Nc1ccccc1O	79	-0.065	-3	81	98*	-69
COc1cc(/C=C(\CC(=O)O)c2nc3ccccc3s2)cc(OC)c1O	nt	1.2	3	nt	-7	-56
O=C(CSc1ccc2ccccc2c1)Nc1ccc(S(=O)(=O)Nc2nccs2)cc1	89	nt	-4	95	54*	-58
COc1ccc2ncc(S(=O)(=O)c3ccccc3)c(N3CCN(c4ccccc4)CC3)c2c1	68	nt	-4	62	99*	25
COc1ccc2c3c(cccc13)N(C)N=C2C	58	nt	-4	62	100*	-33
O=C(c1ccc(N2CCCCC2)c([N+](=O)[O-])c1)N(c1ccccn1)c1ccccn1	nt	nt	-1	nt	-1	21
CCCCNC(=O)CSc1nc2ccccc2c(=O)n1C1CCCC1	77	-0.16	-2	74	95*	nt
Cc1ccccc1OCC(=O)NCC(=O)N/N=C/c1ccc(Br)o1	99	-0.32	-3	103	-6	17
Cc1cc(=O)oc2c(C(=O)/C=C/c3ccccc3)c(O)ccc12	63	nt	0	63	52*	-33
CC(C)NC(=O)C(=O)NCCCN1CCOCC1	nt	0.98	-5	nt	-7	21
Cc1ccccc1Oc1cc(NC(=O)Cn2cnc([N+](=O)[O-])c2)cc([N+](=O)[O-])c1	nt	-0.78	4	nt	97*	-10
Cc1ccc(CSc2nnc([C@@H]3CCCN3C(=O)OC(C)(C)C)o2)cc1	nt	nt	-10	nt	nt	nt
CC(=O)N1CCCc2cc(S(=O)(=O)N(C)Cc3ccccc3)ccc21	80	nt	-5	87	61*	31
OC(COc1cccc2ccccc12)CN1CCN(c2ccccc2)CC1 (centres undefined)	nt	nt	-16	nt	nt	nt
O=[N+]([O-])c1ccc(S(=O)(=O)NCCc2ccncc2)cc1	nt	-0.093	-1	nt	17	nt
CN1/C(=C\C(=O)c2ccccc2Cl)c2ccccc2CC1(C)C	53	-1.7	1	59	70*	-35
SMILES	HCT116 bCat-KO	ROMK mod	p97 inhibitor	HCT116 PTEN-null	Lmaj promast	INS promoter inh
O=C(Cn1c(=O)n(Cc2ccco2)c(=O)c2c3c(sc21)CCCCC3)Nc1ccccc1	77	nt	3	72	-3	8
Cc1cc(N2C(=O)CCC2=O)ccc1NC(=O)c1cccs1	97	nt	0	95	0	43
CCCC1(C(=O)OCC)NC(c2ccco2)C2C(=O)N(C)C(=O)C21 (centres undefined)	nt	-0.55	2	nt	-4	-50
CCC(C)c1ccc(NC(=S)NN2CCOCC2)cc1 (centres undefined)	79	nt	-2	80	2	nt
c1ccc(-c2ccc(-c3cnc4n3CCCCC4)cc2)cc1	78	-0.29	1	79	99*	6
COc1ccccc1/C=c1\sc2nc(-c3cccs3)nn2c1=O	nt	nt	6	nt	-11	18
CN1CCN(Cc2nc3ccccc3c(=O)n2Cc2nc(-c3ccc4ccccc4c3)cs2)CC1	0.8*	-1.4	-5	0.7*	100*	nt
Cc1ccc2c(c1)N(C(=O)NC1CCCCC1)C(C)(C)CC2C (centres undefined)	103	-0.36	7	112	11	13
Cc1c(C(=O)N/N=C/c2cccs2)nc2ccccn12	89	nt	9	91	-2	nt
COc1ccc(S(=O)(=O)N2CCCCCC2)cc1C(=O)OC(C)C(N)=O (centres undefined)	nt	nt	1	nt	nt	nt
CCC(=O)N1CCc2cc(S(=O)(=O)N3CCc4ccccc4C3)ccc21	100	1	3	103	3	61
COc1ccc(N2CCN(C(=O)CC(NC(N)=O)c3cccc(Oc4ccccc4)c3)CC2)cc1 (centres undefined)	93	0.16	-1	94	100*	nt
Cc1ccc(C(=O)N2CCN(S(=O)(=O)c3ccc(C)c([N+](=O)[O-])c3)C2)cc1	nt	0.75	-3	nt	0	nt
Cc1cccc(-c2cc3nc4c(c(N5CCOCC5)n3n2)CCCC4)c1	63	nt	-1	53	57*	-33
CN(CC(O)COCc1ccc2c(c1)OCO2)C1CCCCC1 (centres undefined)	84	nt	4	98	-4	-31
O=C(Nc1ccccc1)N1CC=C(c2ccc(F)cc2)CC1	86	-0.33	2	95	85*	?
Nc1ncnc(Nc2ccccc2Cl)n1	nt	nt	2	nt	nt	nt
Cc1ccc(CN2CCN(Cc3ccc4cc(F)ccc4n3)CC2CCO)o1 (centres undefined)	nt	0.31	3	nt	80*	nt
Cc1ccc(S(=O)(=O)N(CC(=O)N=Nc2c(O)[nH]c3ccccc23)c2ccc(C)c(C)c2)cc1	71	nt	4	66	96*	45
CCc1nnc(NC(=O)c2ccc(Cl)c(S(=O)(=O)N3CCc4ccccc4C3)c2)s1	68	0.86	-1	76	52*	-47
CC1CN(S(=O)(=O)c2ccc(C(=O)Nc3nnc(-c4ccc5c(c4)CCCC5)o3)cc2)CC(C)O1 (centres undefined)	13	nt	-4	13	99*	nt
COC(=O)/C=C1\C(=O)N(c2nc3ccc(OC)cc3s2)C(=S)N1c1ccc(F)cc1	85	nt	-1	78	67*	4
CCOC(=O)c1cnc2ccc(C(=O)OC)cc2c1Nc1ccc(C(=O)O)cc1	nt	-0.0097	4	nt	11	13
CCC(c1nnnn1CCOC)N(Cc1cc2c(C)cc(C)cc2[nH]c1=O)CC1CCCO1 (centres undefined)	68	nt	2	73	-2	20
